From PubChem BioAssay
The source made the active and inactive calls.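 The calls were made as follows, unless noted: active = mean z-score across replicates of 1.96 or higher in either the MELAS or the Rieske mutant cell line; inactive = the rest.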

Experiment: modifiers of HSF1 nuclear foci, imaging, Selleck Cancer Library (AID 1347162; in the data active = plate-normalised HSF1 focus index below about 0.46)
Settings: human cells, at 10 µM; SSMD: measured here: HSF1 foci SSMD mean; cell count: measured here: cell number; plate-normalised HSF1 focus index: stronger effect = lower value

Row | SMILES | SSMD | plate-normalised HSF1 focus index | cell count
1 | COc1ccc(CCN(C)CCCOc2ccc(S(=O)(=O)c3c(C(C)C)c4ccccc4n3C)cc2)cc1OC | -4.23 | 0.749 (inactive) | 5740
2 | O=C(O)c1ccc(-c2c[nH]c3ncc(-c4ccccc4)cc23)cc1C1CCCC1 | 1.9 | 1.11 (inactive) | 6900
3 | N#Cc1c(O)c2c(-c3ccc(-c4ccccc4O)cc3)csc2[nH]c1=O | 3.35 | 1.12 (inactive) | 7410
4 | O=c1[nH]c(-c2ccc(C(F)(F)F)cc2)nc2c1CSCC2 | 1.98 | 1.12 (inactive) | 7170

Experiment: phospholipid biosynthesis inhibitors in animal cells, primary screen, cell-based, LOPAC library, screen 4 (AID 1347384; call rule not given here)
Settings: phospholipid biosynthesis inhibition screen, at 10 µM

Row | SMILES | outcome
5 | COc1cccc(-c2cc(=O)c3ccccc3o2)c1N | inactive
6 | O=Nc1c(-c2c(O)[nH]c3cc(Br)ccc23)[nH]c2ccccc12 | active
7 | O=C(O)CCc1ccc(NCc2cccc(Oc3ccccc3)c2)cc1 | inactive
8 | Oc1ccc2ccccc2c1SSc1c(O)ccc2ccccc12 | inactive
9 | O=C1NC(=O)C(c2ccccc2[N+](=O)[O-])=C1Nc1ccc(O)c(Cl)c1 | inactive
10 | NC(=O)c1ccc2[nH]ccc2c1 | inactive
11 | CCC(C)N(C)C(=O)c1cc2ccccc2c(-c2ccccc2Cl)n1 (stereo not given) | inactive

Experiment: survival rescue of mitochondrial mutant cells in low glucose, primary screen, MELAS cybrids, Rieske KO mouse fibroblasts, CellTiter-Glo (AID 1508586);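 also: z relative to plate mean and SD of compound and empty wells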
Settings: MELAS cybrid survival, CellTiter-Glo 48 h, stronger effect = higher value

Row | SMILES | z-score
12 | CC[C@H](NC(C)C)[C@H](O)c1ccc(O)c2[nH]c(=O)ccc12 | -0.163 (inactive)
13 | COc1cccc(-c2cc(=O)c3ccccc3o2)c1N | -0.498 (inactive)
14 | COc1cc2nccc(Oc3ccc(NC(=O)Nc4ccc(F)cc4F)c(F)c3)c2cc1OC | -0.553 (inactive)
15 | O=Nc1c(-c2c(O)[nH]c3cc(Br)ccc23)[nH]c2ccccc12 | -0.015 (inactive)
16 | CS(=O)c1ccc(-c2nc(-c3ccc(F)cc3)c(-c3ccncc3)[nH]2)cc1 (stereo not given) | -0.617 (inactive)
17 | O=c1cc(-c2cccc3c2Sc2ccccc2S3)oc(N2CCOCC2)c1 | -0.376 (inactive)
18 | CCc1c2c(nc3ccc(O)cc13)-c1cc3c(c(=O)n1C2)COC(=O)[C@]3(O)CC | 0.182 (inactive)
19 | O=C(O)CCc1ccc(NCc2cccc(Oc3ccccc3)c2)cc1 | -0.374 (inactive)
20 | Oc1ccc2ccccc2c1SSc1c(O)ccc2ccccc12 | 2.05 (active)
21 | CCN(CC)CCCC(C)Nc1nc(C)cc(Nc2ccc3nc(C)cc(N)c3c2)n1 (stereo not given) | -0.488 (inactive)
22 | CN1C(=O)C(Cc2c[nH]c3ccccc23)NC1=S (stereo not given) | -0.333 (inactive)
23 | O=C1NC(=O)C(c2ccccc2[N+](=O)[O-])=C1Nc1ccc(O)c(Cl)c1 | -0.406 (inactive)
24 | Cc1cc(NC(=O)Nc2ccc(N(C)C)cc2)c2cc(F)cc(F)c2n1 | 1.11 (inactive)
25 | COc1cc(OC)c(NC(=O)Nc2cc(C)on2)cc1Cl | -0.366 (inactive)
26 | O=C(O)c1ccc(-c2c[nH]c3ncc(-c4ccccc4)cc23)cc1C1CCCC1 | -0.208 (inactive)
27 | CCCCC[C@H](O)/C=C/[C@H]1[C@H](O)CC(=O)[C@@H]1C/C=C\CCCC(=O)O | 0.0898 (inactive)
28 | N#Cc1c(O)c2c(-c3ccc(-c4ccccc4O)cc3)csc2[nH]c1=O | -0.277 (inactive)
29 | O=c1[nH]c(-c2ccc(C(F)(F)F)cc2)nc2c1CSCC2 | -0.501 (inactive)

Same assay, conditions: Rieske KO mouse fibroblast survival, CellTiter-Glo 72 h

Row | SMILES | z-score
30 | CC[C@H](NC(C)C)[C@H](O)c1ccc(O)c2[nH]c(=O)ccc12 | -0.0411
31 | COc1cccc(-c2cc(=O)c3ccccc3o2)c1N | 1.33
32 | COc1cc2nccc(Oc3ccc(NC(=O)Nc4ccc(F)cc4F)c(F)c3)c2cc1OC | 0.363
33 | O=Nc1c(-c2c(O)[nH]c3cc(Br)ccc23)[nH]c2ccccc12 | 1.62
34 | CS(=O)c1ccc(-c2nc(-c3ccc(F)cc3)c(-c3ccncc3)[nH]2)cc1 (stereo not given) | 0.991
35 | O=c1cc(-c2cccc3c2Sc2ccccc2S3)oc(N2CCOCC2)c1 | 1.02
36 | CCc1c2c(nc3ccc(O)cc13)-c1cc3c(c(=O)n1C2)COC(=O)[C@]3(O)CC | -0.363
37 | O=C(O)CCc1ccc(NCc2cccc(Oc3ccccc3)c2)cc1 | 0.82
38 | Oc1ccc2ccccc2c1SSc1c(O)ccc2ccccc12 | -0.0374
39 | CCN(CC)CCCC(C)Nc1nc(C)cc(Nc2ccc3nc(C)cc(N)c3c2)n1 (stereo not given) | -2.27
40 | CN1C(=O)C(Cc2c[nH]c3ccccc23)NC1=S (stereo not given) | 0.34
41 | O=C1NC(=O)C(c2ccccc2[N+](=O)[O-])=C1Nc1ccc(O)c(Cl)c1 | 0.723
42 | Cc1cc(NC(=O)Nc2ccc(N(C)C)cc2)c2cc(F)cc(F)c2n1 | -0.687
43 | COc1cc(OC)c(NC(=O)Nc2cc(C)on2)cc1Cl | 1.34
44 | O=C(O)c1ccc(-c2c[nH]c3ncc(-c4ccccc4)cc23)cc1C1CCCC1 | -2.05
45 | CCCCC[C@H](O)/C=C/[C@H]1[C@H](O)CC(=O)[C@@H]1C/C=C\CCCC(=O)O | -0.895
46 | N#Cc1c(O)c2c(-c3ccc(-c4ccccc4O)cc3)csc2[nH]c1=O | 1.29
47 | O=c1[nH]c(-c2ccc(C(F)(F)F)cc2)nc2c1CSCC2 | 0.33

Experiment: ovarian cancer cell viability with rucaparib, profiling panel, oncology-focused library, rucaparib conditional (AID 1508598;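 active = normalized viability below 100% at a tested concentration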)
Settings: patient-derived ovarian cancer cells, CellTiter-Glo viability, 144 h; at 0.000305 µM; OCI-C5x cells; with rucaparib 10 µM; stronger effect = lower value; 100% = cells with rucaparib alone

Row | SMILES | viability
48 | CS(=O)c1ccc(-c2nc(-c3ccc(F)cc3)c(-c3ccncc3)[nH]2)cc1 (stereo not given) | 128% (inactive)
49 | O=c1cc(-c2cccc3c2Sc2ccccc2S3)oc(N2CCOCC2)c1 | 113% (inactive)
50 | O=C(O)c1ccc(-c2c[nH]c3ncc(-c4ccccc4)cc23)cc1C1CCCC1 | 113% (inactive)
51 | N#Cc1c(O)c2c(-c3ccc(-c4ccccc4O)cc3)csc2[nH]c1=O | 106% (inactive)
52 | O=c1[nH]c(-c2ccc(C(F)(F)F)cc2)nc2c1CSCC2 | 100% (inactive)
